# Rows were chosen to be rich in hits. Some 2.1% of all compounds tested hit in one or more screens of this group.
# Ba/F3 V617F tox: reduced viability of JAK2V617F-dependent Ba/F3 cells, primary screen, JAK2V617F inhibitor project, cell-based, Ba/F3 EpoR-JAK2V617F, luminescence; ATP luminescence; inhibition, % at 5.6 µM; hit rate 1.1% among 220,000;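 active = inhibition above the campaign mean plus 3 SD over all tested compounds, cut at about 24% in these data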;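 also: cytokine-independent growth of Ba/F3 cells driven by EpoR plus mutant JAK2; 0% = DMSO-treated cells and 100% = JAK inhibitor I control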
# IEC-6 cytotox: cytotoxicity in IEC-6 intestinal epithelial cells, primary screen, cytotoxicity control for KLF5 inhibitor project, cell-based, luminescence; IEC-6 cytotoxicity, luminescence viability; hit rate 0.78% among 290,000; inhibition, % at 5 µM; AID 1825, 2009; in the data active = inhibition above about 22%;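 also: 0% = plate median of test compound wells and 100% = cytotoxic reference compound wells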
# BaF3 tox: parental Ba/F3 cell viability inhibition, counter-screen for JAK2V617F inhibitor project, murine pro-B, CellTiter-Glo luminescence; CellTiter-Glo ATP luminescence; inhibition, % at 5.6 µM; hit rate 1.1% among 220,000; AID 1486, 2009;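 active = inhibition above a per-campaign cutoff, the mean inhibition of all tested compounds plus 3 SD, cut at about 27% in these data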;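 also: 0% = DMSO wells and 100% = JAK Inhibitor I control wells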
# aSyn 5UTR inh: MLPCN primary screen, SNCA 5' untranslated region. hit rate 0.82% among 300,000. inhibition, % (tested at 7.5 µM). alpha-synuclein 5'UTR reporter, inhibitor activity; in the data active = inhibition above about 60%; inconclusive = no clear call, values can overlap the other calls;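 also: H4 neuroglioblastoma cells stably carrying SNCA 5'UTR luciferase fusion; 0% = DMSO wells and 100% = positive control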
# APP 5UTR inh: inhibitors of APP translation via 5'UTR reporter, primary screen, APP 5'UTR luciferase, SH-SY5Y cells; inhibition, % at 2 µM; hit rate 0.82% among 190,000; SH-SY5Y APP 5'UTR-luciferase reporter, luminescence;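 active = inhibition above a set limit, derived from the sample mean plus 3 SD, cut at about 45% in these data; inconclusive = one replicate passes the limit while the other fails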
# KLF5 inhibitor: KLF5 expression inhibitors, primary screen, DLD-1 cells, luminescence; AID 1700, 2009; inhibition, % at 5 µM; DLD-1 KLF5 promoter-luciferase reporter; hit rate 0.23% among 290,000;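 active = inhibition above a per-plate limit of that plate's mean compound inhibition plus 3 SD, cut at about 60% in these data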;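 also: 0% = DMSO wells and 100% = LY294002 at 200 µM; higher means less KLF5 promoter-driven luciferase light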
# Numbers without * were called inactive; ? = inconclusive; . = no result shown.
SMILES,Ba/F3 V617F tox,IEC-6 cytotox,BaF3 tox,aSyn 5UTR inh,APP 5UTR inh,KLF5 inhibitor
Cc1nc(NC(C)c2ccccc2)c2oc3ccccc3c2n1 (stereo unspecified),2,3,35*,0,-7,-9
Cc1cc(C)nc(SCc2ccc(C(=O)N/N=C/c3cccc(O)c3O)cc2)n1,5,-8,4,70*,62*,-33
COc1cccc(N2[C@@H](CC(=O)O)c3ccc(/C=C/C(=O)O)cc3S2(=O)=O)c1,.,.,.,-39,.,.
O=C(/C=C/c1cccnc1)/C=C/c1cccnc1,95*,49*,103*,.,.,5
CCn1cc(C(=O)Nc2ccc(OC)c(S(=O)(=O)N3CCCCC3)c2)c(=O)c2ccc(C)nc21,-1,-3,8,1,2,2
COC(=O)Nc1nc2ccc(-c3n[nH]c(=O)c4ccccc34)cc2[nH]1,-3,-4,3,-9,55*,-25
CC1(C)CC(N2CCCC2)=CC(=[N+]2CCCC2)C1,79*,16,69*,-24,22,-8
CSCCC(NS(=O)(=O)c1ccc2c(c1)oc(=O)n2C)C(=O)NCc1cccs1 (stereo unspecified),-6,-2,2,-16,.,-11
N#C/C(=C/c1ccc(N2CCOCC2)o1)c1nc2ccccc2[nH]1,-4,-2,3,.,-158,-43
Cc1nc(C(=O)NNC(=O)c2c(-c3c(Cl)cccc3Cl)noc2C)cs1,-3,17,-2,63*,.,6
N#Cc1ccncc1S(=O)c1ccc(Cl)cc1 (stereo unspecified),.,8,.,-31,.,10
NC(=O)c1ccc(N2CCN(S(=O)(=O)c3ccccc3)CC2)c([N+](=O)[O-])c1,36*,11,38*,0,12,-28
COc1ccc(C(C)NCCC(c2ccc(OC(C)C)cc2)c2ccccc2OC)cc1 (stereo unspecified),.,13,.,93*,.,1
CCn1c(=O)c2ccccc2n2c(SCC(=O)N3CCc4ccccc4C3)nnc12,-2,-3,2,-26,1,-1
C=CCn1c(O)c(N=NC(=S)Nc2ccccc2C)c2cc(S(=O)(=O)N3CCOCC3)ccc21,0,9,8,80*,34,3
CC1(C)N=C(N)NC(Nc2ccccc2)=N1,94*,5,98*,5,3,5
COc1ccc(C(=O)CC(=O)c2ccc(F)cc2)cc1,.,.,.,-165,.,.
Cc1nn(Cc2c(Cl)cccc2Cl)c(C)c1NC(=O)c1cn(-c2ccccc2)nc1-c1ccccc1,-4,-4,7,122*,9,-20
COc1cc(Cl)ccc1OCc1cc(C(=O)N(C)CCc2cnn(C)c2)no1,.,2,.,-91,.,-117
O=[N+]([O-])c1cc2cccnc2c2ncccc12,-3,-1,2,-11,.,18
CCC(C)[C@H](NS(=O)(=O)c1ccc(C)cc1)C(=O)N1CCC(C(=O)N[C@@H](Cc2ccccc2)C(=O)O)CC1 (stereo partly specified),.,-2,.,-9,.,1
Nc1ccc2nc(-c3ccc(N)c(Cl)c3)[nH]c2c1,13,-1,14,-115,-59,-87
O=C(NC1CCCc2ccccc21)c1ccccc1 (stereo unspecified),1,-6,6,15,7,3
CCCCCC(C)NC(=S)NC(=O)c1cc(S(=O)(=O)N2CCOCC2)ccc1C (stereo unspecified),-4,4,42*,66*,0,-2
O=C1CC(NS(=O)(=O)c2cc(F)ccc2F)CN1c1cccc(F)c1 (stereo unspecified),.,.,.,1,.,.
COc1ccc(/C=N\n2nnc3ccccc32)cc1,0,-5,1,73*,-191,-111
Cn1nnnc1SCCNC(=O)C1CCC(=O)N(Cc2ccc(Cl)cc2)C1 (stereo unspecified),.,1,.,-4,.,1
COc1cccc2sc(Nc3nnc(-c4ccc(F)cc4)o3)nc12,-1,-2,3,5,-10,-15
C=CCNC(=S)/N=c1/ccccn1CC,15,-6,29*,3,.,9
CC(=O)OCCc1c2ccccc2c(CCCN(C)C)c2ccccc12,.,.,.,103*,.,.
